Screens (PubChem BioAssay)
RE007 growth inh – less growth of the S. pombe RE007 Vpr strain | S. pombe RE007 Vpr strain, BacTiter-Glo ATP luminescence, 24 h | Potency, µM (top dose mostly 92.2 µM), most hits filed as inhibitors | actives 0.21% (n = 360,000) | AID 651644; active = well fitted falling curve with a large enough effect; inconclusive = small, poorly fitted or top-dose-only effect; inactive = no such curve, though single readings can be large or run the other way; note: nearly all actives have a fitted effect of over 50% in size
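Fission yeast strain RE007, carrying one chromosomally integrated HIV-1 vpr copy, was seeded at OD 0.01 in PMG+AL medium with 23 nL pinned compound. After 24 h at 30 °C and 99% humidity, viability was read by BacTiter-Glo luminescence.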
CHX counter – counter-screen for Shiga toxin inhibitors: cycloheximide protein synthesis inhibition; cell reporter, cycloheximide protein synthesis inhibition counterscreen; max response, %; actives 12% (n = 300,000); in the data active = max response mostly above about 13%, no sharp cut-off; inactive = mostly below about 14%; note: read at 38.3 µM for the half of the compounds with a filed dose
Tb PYK inh – inhibitors of Trypanosoma brucei pyruvate kinase. Q57TT1. TbPYK enzyme, Kinase-Glo Plus ATP luminescence, 45 min. Potency, µM (series often up to 76.8 µM), actives largely listed as inhibitors. actives 0.12% (n = 410,000); note: nearly all actives have a fitted effect of over 50% in size
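ADP (130 uM final) triggers the TbPYK reaction after compound addition; incubation is 45 min at room temperature. Kinase-Glo Plus is then added and luminescence imaged. Normalized data are fitted to concentration-effect curves.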
Giardia FBPA inh – blocks Giardia fructose-bisphosphate aldolase activity; Potency, µM (series often up to 59.6 µM), usual class: inhibitors; actives 0.71% (n = 290,000); AID 2451; purified Giardia FBPA; note: nearly all actives have a fitted effect of over 55% in size
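Giardia FBPA (40 nM reagent) was preincubated 10 min at RT with compound (up to 57.5 uM final), then substrate plus GAPDH/TPI/NAD/arsenate coupling system with diaphorase/resazurin was added; resorufin fluorescence (525/598 nm) was read after 20 min.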
LmPK inhibitor – LmPK (Leishmania mexicana) enzyme inhibition; Q27686; actives 0.37% (n = 290,000); AID 1721; Potency, µM (top dose mostly 57.5 µM), hits mostly inhibitors; purified LmPK, Kinase-Glo ATP luminescence, 1 h
Target sequence (Q27686 whole entry, looked up): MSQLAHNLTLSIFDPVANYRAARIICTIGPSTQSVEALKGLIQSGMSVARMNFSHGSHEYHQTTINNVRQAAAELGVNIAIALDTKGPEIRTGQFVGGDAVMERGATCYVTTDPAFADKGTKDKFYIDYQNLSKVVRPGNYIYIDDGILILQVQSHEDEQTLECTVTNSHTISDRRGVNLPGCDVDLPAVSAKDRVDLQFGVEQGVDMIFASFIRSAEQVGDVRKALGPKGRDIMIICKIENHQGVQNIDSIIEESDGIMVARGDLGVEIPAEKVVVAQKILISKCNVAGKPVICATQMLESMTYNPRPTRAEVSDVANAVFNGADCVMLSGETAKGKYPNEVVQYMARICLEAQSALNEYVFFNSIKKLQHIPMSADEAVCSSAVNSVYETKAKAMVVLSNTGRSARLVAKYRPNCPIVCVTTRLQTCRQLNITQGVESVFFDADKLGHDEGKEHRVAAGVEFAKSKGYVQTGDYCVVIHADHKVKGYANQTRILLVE
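Pyruvate kinase activity monitored as ATP production (luciferase luminescence). Conditions: 0.1 nM enzyme, 0.5 mM PEP, 0.1 mM ADP, 1 h, RT; normalized against uninhibited and no-enzyme wells.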
Shiga toxin inh – blocks Shiga toxin action in Vero cells. Vero cells, Shiga toxin protein synthesis inhibition reporter. inhibition, % at 38.7 µM. actives 9.2% (n = 290,000). AID 2315; in the data active = inhibition mostly above about 28%, no sharp cut-off; inactive = mostly below about 43%
Each line names hits and unclear results; the compound was inactive in the other large screens. Only a selection was taken, and hits are over-represented in it overall. Unless noted, calls come from the whole dose curve; as a rule, active = well fitted curve in the direction sought with a large enough effect; inconclusive = small, poorly fitted or top-dose-only effect, or another doubt; inactive = no such curve, though single readings can be large; an effect the other way counts as inactive or inconclusive.

O=C(/C=C/c1ccccc1)NCCOc1ccccc1	CHX counter 39, Shiga toxin inh 77
Cc1ccc(C(=O)Nc2ccsc2C(=O)O)cc1	CHX counter 39, Shiga toxin inh 52 (no result: RE007 growth inh)
Cc1cc(NC(=O)c2cccnc2)ccc1Br	CHX counter 31.1, Shiga toxin inh 44.5
COc1ccc2oc(C(=O)C3CC3)c(N)c2c1	RE007 growth inh inconclusive, CHX counter 42.7, Shiga toxin inh 130.7
Cc1ccc(Nc2nc(N)nc(CSC(=S)N3CCOCC3)n2)cc1	CHX counter 46, Shiga toxin inh 96
Cc1cc2c(s1)c1cnn(Cc3ccc(-c4ccccc4)cc3)c(=O)c1n2C	none (no result: RE007 growth inh, Tb PYK inh, Giardia FBPA inh, LmPK inhibitor)
Cc1ccc(C)c(CNC(=O)Nc2ccccc2)c1	CHX counter 30, Shiga toxin inh 74
COc1cccc(NC(=O)c2sc(Cl)nc2C)c1	CHX counter 13 (no result: Shiga toxin inh)
COc1ccc(C(=O)c2c[nH]cc2-c2ccccc2)cc1	none
COc1ccc(-c2nc3ccc(C)cn3c2NCc2ccc3c(c2)OCO3)cc1	CHX counter 55, Giardia FBPA inh inconclusive, Shiga toxin inh 125
O=C(Cn1c(=O)oc2ccccc21)NCc1cccc(Cl)c1	none (no result: RE007 growth inh, CHX counter, Giardia FBPA inh, LmPK inhibitor, Shiga toxin inh)
Cc1ccc(CSc2cc(C)[nH]c(=O)n2)cc1	Shiga toxin inh 25.5 (no result: Giardia FBPA inh)
Clc1ccccc1-c1nnc2sc(-c3ccc4c(c3)OCO4)nn12	CHX counter 19, Tb PYK inh inconclusive, Shiga toxin inh 40
Cc1cccc(CSCCNC(=O)C2CCN(S(=O)(=O)Cc3ccccc3)CC2)c1	none (no result: RE007 growth inh, CHX counter, Giardia FBPA inh, LmPK inhibitor, Shiga toxin inh)
CCOC(=O)c1ccccc1NC(=O)NCc1cccn1Cc1ccc(F)cc1	none (no result: RE007 growth inh, CHX counter, Giardia FBPA inh, LmPK inhibitor, Shiga toxin inh)
O=C(Nc1ccc(NC(=O)c2cccs2)cc1)c1ccc(Br)cc1	none (no result: RE007 growth inh, CHX counter, Giardia FBPA inh, LmPK inhibitor, Shiga toxin inh)
COc1ccc2nc(NC(=O)C3CCCN(S(=O)(=O)c4c(C)noc4C)C3)sc2c1 (stereo not given)	none
CCN(CCCNC(=O)c1cc2c(=O)n(C)c3ccccc3c2s1)Cc1ccccc1	none (no result: RE007 growth inh, CHX counter, Giardia FBPA inh, LmPK inhibitor, Shiga toxin inh)
Cc1cccc(NC(=S)N/N=C/c2c[nH]c3ccccc23)c1	CHX counter 14, Shiga toxin inh 40
Cc1ccc(C(=O)NCCc2c[nH]c3ccccc23)s1	CHX counter 51.7, Shiga toxin inh 85.4 (no result: Giardia FBPA inh)
Cc1ccc(/C=N/NC(=O)c2ccco2)cc1	CHX counter 45.3, LmPK inhibitor inconclusive, Shiga toxin inh 37.2
CC(=O)OC/C=C(C)/C=C/C=C(C)/C=C/C1=C(C)CCCC1(C)C	none (no result: RE007 growth inh, LmPK inhibitor)
C/C(=N\NS(=O)(=O)c1ccc(C)cc1)c1ccc(C)o1	none
CCOc1cc(-c2nnc(SCC(=O)NCc3ccccc3)nc2-c2ccc(OC)c(OCC)c2)ccc1OC	none (no result: RE007 growth inh, CHX counter, Giardia FBPA inh, LmPK inhibitor, Shiga toxin inh)
O=C1C2=C(C(=O)c3ccccc31)C1O[C@](c3ccsc3)(Cc3ccccc31)O2	none (no result: RE007 growth inh, Tb PYK inh)
Cc1cc(C)c(NC(=O)CNC(=O)c2ccc3ncsc3c2)c(C)c1	none (no result: CHX counter, Giardia FBPA inh, LmPK inhibitor, Shiga toxin inh)
CCCOc1nc(SCCC)nc2c1cnn2-c1ccccc1	none
COC(=O)C1=C(CN2CCc3ccccc32)NC(=O)NC1c1cc(C)ccc1C (stereo not given)	none
COc1ccc(N=Cc2sc(O)c3ccccc23)cc1	CHX counter 66.1, Shiga toxin inh 87.2
COc1ccc(/C=C/C(=O)/C=C/c2ccc(OC)cc2OC)c(OC)c1	none (no result: RE007 growth inh, CHX counter, Tb PYK inh, LmPK inhibitor, Shiga toxin inh)
CC(=O)Oc1cc(OC(C)=O)c2c(=O)cc(-c3ccc(OC(C)=O)c(OC(C)=O)c3)oc2c1	none (no result: RE007 growth inh, CHX counter, Tb PYK inh, LmPK inhibitor, Shiga toxin inh)
CCOc1ccc(NC(=S)NC(=O)/C=C/c2ccco2)cc1	CHX counter 13.2 (no result: Shiga toxin inh)
COc1ccccc1N1CCN(C(=O)c2cc(-c3ccc(Cl)cc3)on2)CC1	none
C/C(=N\NC(=O)c1c([N+](=O)[O-])c(C)nn1C)c1ccc(NC(=O)C2CCCC2)cc1	none (no result: Giardia FBPA inh)
COc1ccc2c(c1)c(=O)c(C(=O)c1ccc(F)cc1)cn2CC(=O)Nc1ccc2c(c1)OCO2	none (no result: RE007 growth inh, CHX counter, Giardia FBPA inh, LmPK inhibitor, Shiga toxin inh)
CCOC(=O)N1CCN(C(=O)c2ccc(C#CC3(O)CCCCC3)cc2)CC1	CHX counter 31, Shiga toxin inh 41
COc1cc(OC)cc(C(=O)NCC(=O)Nc2ccc(-c3ccccc3)cc2)c1	CHX counter 20.0, Shiga toxin inh 62.7
